# ssDAF-12 act – S. stercoralis DAF-12 nuclear receptor activators, primary screen, cell-based, luminescence, HEK293, GRIP1 co-expression, lit1-tk-luc; HEK293 ssDAF-12/GRIP1 lit1-tk-luc reporter; % of 3 µM dafachronic acid response; activation, % at 6.8 µM; hit rate 1% among 370,000;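 active means activation above the mean over all tested compounds plus 3 SD, cut at about 0.9% in these data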;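 further: 0% = DMSO-only wells and 100% = 3 µM delta7-dafachronic acid wells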
# DAX1 inh-1 – DAX1 (NR0B1) inhibitors, primary screen, cell-based, HEK293, Gal4-DAX1, luciferase luminescence; Nuclear receptor subfamily 0 group B member 1 (Homo sapiens), P51843; HEK293 Gal4-DAX1 luciferase reporter; inhibition, % at 6.75 µM; hit rate 0.99% among 340,000; AID 504766, 2011;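 active means inhibition above the mean over all tested compounds plus 3 SD, cut at about 4.2% in these data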;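 further: 0% = DAX1-transfected cells with DMSO and 100% = empty-vector control cells with DMSO; inhibition shows as a rise in luminescence from relieved DAX1 repression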
# Target sequence (P51843 207-470 limits assumed): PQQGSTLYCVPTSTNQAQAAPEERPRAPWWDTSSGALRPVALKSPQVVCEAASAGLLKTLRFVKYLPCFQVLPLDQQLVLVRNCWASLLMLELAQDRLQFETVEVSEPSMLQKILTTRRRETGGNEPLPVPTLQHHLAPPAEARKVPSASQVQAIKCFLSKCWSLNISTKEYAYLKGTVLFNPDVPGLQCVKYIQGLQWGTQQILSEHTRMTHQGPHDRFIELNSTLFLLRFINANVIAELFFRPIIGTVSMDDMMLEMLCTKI
# DAX1 inh-2 – DAX1 (NR0B1) inhibitors on StAR promoter, primary screen, cell-based, luminescence, SF-1 (NR5A1), full-length DAX-1; HEK293T StAR-luciferase reporter, SF-1/DAX-1 repression relief; inhibition, % at 6.8 µM; hit rate 1.1% among 370,000; AID 652010, 2013;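 active means inhibition above the mean over all tested compounds plus 3 SD, cut at about 3.6% in these data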;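 further: 0% = DAX-1 cells with DMSO and 100% = cells lacking DAX-1 with DMSO; higher inhibition means more luminescence from relief of DAX-1 repression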
# hgDAF-12 ag – H. glycines DAF-12 receptor agonists, primary screen, cell-based, luminescence, HEK293, GAL4 fusion, UAS-luciferase. Nuclear hormone receptor DAF-12 (Heterodera glycines), GAL4 fusion. HEK293 GAL4-hgDAF12 UAS-luciferase reporter, agonist luminescence; normalized to butyrate control. activation, % at 6.8 µM. hit rate 1.8% among 370,000. AID 687014, 2013;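 active means activation above a cutoff set at the mean of all screened compounds plus 3 SD, cut at about 10% in these data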;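 further: 0% = DMSO wells and 100% = sodium butyrate wells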
# SMARCA2 act – SMARCA2 (BRM) function activators, primary screen, cell-based, luminescence, high throughput | MG213 cells, MMTV-luciferase reporter, dexamethasone, overnight | activation, % at 9.1 µM | hit rate 1% among 370,000 | AID 652017, 2013; in the data active means activation above about 7.8%;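 further: 0% = vehicle wells and 100% = reference activator wells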
# hcDAF12 agonist – H. contortus DAF-12 nuclear receptor activators, primary screen, cell-based, luminescence, HEK293, lit1-tk-luc reporter. AID 652067, 2013. activation, % at 6.8 µM. hit rate 1.4% among 370,000. HEK293 hcDAF-12 lit1-tk-luc reporter; 0% DMSO, 100% Δ7-dafachronic acid;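 active means activation above the mean of all tested compounds plus 3 SD, cut at about 5.5% in these data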;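 further: 100% = response to 3 µM Δ7-dafachronic acid high control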
# Numbers without * were called inactive; . = no result shown. Hits are enriched below; roughly 4.8% of the tested compounds scored in any of these assays.
SMILES,ssDAF-12 act,DAX1 inh-1,DAX1 inh-2,hgDAF-12 ag,SMARCA2 act,hcDAF12 agonist
O=C(NCCCn1ccnc1)c1cc(-c2cccc(O)c2)on1,0.3,4.7*,1.5,9.7,0.0,1.3
COc1cc(OC)cc(C(=O)Nc2ccc(-c3nc4ccccc4o3)cc2)c1,-1.9,-1.6,-0.4,-4.6,0.1,-1.7
Cc1cc(N2CCN(CCO)CC2)n2nc(C)nc2n1,0.4,.,-0.5,5.3,5.3,-0.8
COc1ccc(C(=O)NCC(=O)N2CCNC(=O)C2)cc1OC,-1.1,0.9,-0.3,0.8,0.5,1.0
COC(=O)CCC(=O)CN,-0.8,4.7*,1.2,-2.4,-8.0,0.0
O=C(NCCN1CCOCC1)c1ccc(CS(=O)(=O)c2c(Cl)cccc2Cl)o1,-1.1,7.2*,0.2,-2.1,-1.1,-2.3
Cc1nc2ccccn2c1/C(O)=C1\C(=O)C(=O)N(CCN(C)C)C1c1ccco1 (stereo not given),-1.1,5.2*,-0.1,1.7,-0.9,1.5
Cc1nccnc1Sc1ccccc1,2.0*,-0.1,0.1,-1.6,-0.6,0.5
COC(=O)C[C@H]1CC[C@@H]2[C@H](COc3ccc(NC(=O)c4cnccn4)cc3C(=O)N2C)O1,-0.9,.,1.6,6.7,-0.2,-2.1
O=C(O)C(O)Cc1c[nH]c2ccccc12 (stereo not given),0.2,4.7*,0.2,5.1,0.0,4.2
O[C@H](COc1cccc(C(F)(F)F)c1)CN1CCC(C(O)(c2ccccc2)c2ccccc2)CC1,-1.3,.,-0.8,1.0,-1.1,-2.1
CN(C)CC(=O)N[C@@H]1C=C[C@@H](CC(=O)NCCN2CCCCC2)O[C@@H]1CO,-0.1,.,-0.6,0.3,7.8*,-2.1
O=S(=O)(c1ccc(OC(F)(F)F)cc1)N1CCCC(N2CCOCC2)C1 (stereo not given),-1.1,4.6*,0.0,2.2,-3.1,0.4
CCc1ccc(CCNC(=O)OC2CC3CC2[C@H]2CCCCN2[C@H]3Cc2ccccc2)cc1 (stereo not given in full),-0.9,.,-0.5,0.3,-3.3,0.1
CCC(C)NC(=O)c1cc2cc3ccc(OC)cc3nc2s1 (stereo not given),1.4*,0.8,3.8*,10.4,2.6,4.2
N#Cc1c(NC(=O)c2cccnc2)sc2c1CCC2,-0.8,-0.9,-0.5,5.5,1.0,0.3
O=C(CNc1ccccc1)N/N=C/c1ccc2c(c1)OCO2,-1.1,-0.7,-0.3,-0.1,0.8,-0.3
Cc1nn(-c2ccccc2)c2sc(C(=O)NC3CCCC3)cc12,-1.4,.,-2.1,-4.8,-0.8,-1.6
CCCCCN1CCCCC(NC(=O)c2ccccc2OC)C1=O (stereo not given),-1.2,.,-1.2,0.8,0.7,-2.0
CC(OC(=O)COc1ccc(C#N)cc1)C(=O)c1ccccc1 (stereo not given),-1.5,0.6,1.0,0.8,-3.8,-1.1
C/C(=N\NC(=O)c1ccc(CN2CCOCC2)cc1)c1ccc(NC(=O)c2ccccc2)cc1,-0.6,-0.1,2.9,11.4*,2.1,5.2
CCC(C)NC(=O)c1cc(-c2ccc(OC)cc2)on1 (stereo not given),-1.2,1.3,2.2,11.1*,1.1,3.0
Cc1cc(C(=O)NNc2ccccc2F)no1,-0.5,7.2*,0.1,-0.7,-2.0,-1.2
COC(=O)c1c(NC(=O)COC(=O)c2ccc(Cl)cc2[N+](=O)[O-])sc2c1CCCCC2,-1.1,0.2,-0.3,1.1,3.0,2.1
Cc1ccc(-c2cc3nc(NCCc4ccncc4)n(C)c(=O)c3s2)cc1,-0.5,.,4.0*,10.1,0.0,1.4
SMILES,ssDAF-12 act,DAX1 inh-1,DAX1 inh-2,hgDAF-12 ag,SMARCA2 act,hcDAF12 agonist
CC(=O)c1cc2c(cc1NS(=O)(=O)c1ccccc1)OCO2,-2.0,0.7,-0.9,2.0,4.1,-1.0
O=C(CCCc1ccccc1)Nc1ccccc1[N+](=O)[O-],-0.4,5.0*,0.7,3.6,4.5,1.2
CC(C)[C@H](NC(=O)c1ccc(Cl)c(Cl)c1)C(=O)N1CCC[C@H]1C(=O)NCCc1ccccc1Cl,-1.3,.,1.2,-0.8,-2.9,-1.6
CN(C)S(=O)(=O)c1cccc(C(=O)N2CCN(C(=O)C3CCCO3)CC2)c1 (stereo not given),-0.6,1.6,3.8*,-0.8,-2.1,-0.3
C1=C2C[N+]3(CCCC3)CC2Cc2ccc3ccccc3c21 (stereo not given),-0.8,-1.1,-0.3,-0.5,0.2,-0.1
CC(=O)Nc1nc(COc2ccccc2)cs1,-0.8,0.9,1.7,13.2*,0.0,1.8
O=C(NCCc1ccccc1)c1c[nH]c2c(F)cccc2c1=O,-0.2,1.9,0.2,7.3,2.4,5.6*
CN(C)Cc1csc(NC(=O)Nc2ccccc2Oc2ccccc2)n1,-1.1,.,-1.2,2.6,7.9*,-3.3
CCOC(=O)c1sc(Nc2nc(C)cc(OC)n2)nc1C,-1.3,4.5*,-0.1,-0.8,-2.1,4.8
O=C(Nc1ccccc1F)c1ccc(OCc2ccccc2)cc1,-0.2,1.4,1.6,10.7*,1.5,5.5
c1ccc(CCn2nnnc2CN2CCCc3ccccc32)cc1,0.3,0.3,-0.3,0.9,-3.7,5.8*
O=C1C(C=NCc2cccnc2)=C(O)c2ccccc21,0.3,3.9,3.3,12.1*,5.2,4.8
O=C(NCc1ccccc1)N1CCN(Cc2nc3ccccc3c(=O)[nH]2)CC1,-0.6,.,-0.4,0.6,-0.1,-3.7
COC(=O)c1cc(-c2cc(Cl)cc(Cl)c2)c(=O)n2c1CCC2,-1.3,.,-0.7,-1.4,-0.8,-0.5
COP(=O)(O)CCOCCC(CC(C)C)NC(=O)OCc1ccccc1 (stereo not given),-0.2,.,-0.6,0.6,-2.4,-0.8
O=C(Nc1ccccc1)OCCN1C(=O)CCC12CCC(c1ccccc1)CC2 (stereo not given),-1.4,.,-0.3,2.5,-2.4,-2.9
CCOC(=O)c1sc(NC(=O)c2ccco2)nc1-c1ccccc1,-1.5,-0.4,0.9,0.9,7.9*,1.5
